LGR2 antag – inhibitors of bursicon-induced LGR2 CRE-luciferase signal, primary screen, cell-based, HEK293, CRE-luciferase reporter, bursicon stimulation. Drosophila bursicon receptor LGR2 (rickets). bursicon-stimulated, 4 h. 380,000 compounds, 0.35% hits. inhibition, % at 9.99 µM;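 active means drop in luminescence signal, shown as inhibition above about 50% in the replicate tests, limit read from the data, passing the limit was not always enough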;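 further: agonist challenge used bursicon conditioned medium at about half maximal strength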
EBV LMP1 NFkB – EBV LMP1-driven NF-kappaB luciferase reporter inhibitors, primary screen, cell-based, luminescence, single point; LMP1-induced NF-kappaB luciferase reporter cells; inhibition, % at 12.5 µM; 350,000 compounds, 0.69% hits; AID 504558, 2011; in the data active means inhibition above about 41%;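 further: 0% = neutral control wells and 100% = reference inhibitor control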
TWEAK Fn14 block – inhibitors of TWEAK-Fn14 signaling, primary screen, luciferase reporter cells, uHTS. 360,000 compounds, 2% hits. TWEAK-stimulated Fn14 reporter cells, luciferase luminescence, 8 h. AID 1159606, 2016. inhibition, % at 10 µM; in the data active means inhibition above about 50%
TROY NFkB inh – inhibitors of TROY-driven NF-kB signaling, primary screen, Q293 LMP1-TROYcd cells, NF-kB luciferase, uHTS | inhibition, % at 10 µM | Q293 LMP1-TROYcd NF-kB luciferase reporter, 4 h | 360,000 compounds, 0.98% hits;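 active means compounds whose plate-normalised and pattern-corrected inhibition of the luciferase reporter signal at the single screening dose is 50% or more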
HSP90 refold inh – HSP90 inhibitors, primary screen, cell lysate, luminescence; Heat shock protein HSP 90 (rabbit reticulocyte lysate; luciferase refolding); Rabbit reticulocyte lysate, luciferase refolding luminescence, 3 h; inhibition, % at 5.6 µM; 290,000 compounds, 0.91% hits;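 active means inhibition above the screen-wide mean plus 3 SD, computed separately per campaign, cut at about 16% in these data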;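 further: 0% = DMSO wells and 100% = 60 µM geldanamycin wells; inhibitors lower the luminescence because luciferase stays unfolded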
aDG glyco act – activators of alpha-DG glycosylation, primary screen, uHTS, Pro5-aDG cells, AlphaScreen; alpha-DG glycosylation AlphaScreen (IIH6); 0% Pro5, 100% B10-LARGE cell signal; activation, % at 10 µM; 360,000 compounds, 0.22% hits; AID 624168, 2012;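 active means activation of at least 8% versus controls, or a plate z-score of at least 8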;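 further: Pro5 are CHO cells carrying HIG-tagged alpha-DG that lacks glycosylation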
* = called active by the depositor; nt = not tested or not shown. Most compounds without a hit are left out; they make up all but 2.6% or so of the library.

SMILES	LGR2 antag	EBV LMP1 NFkB	TWEAK Fn14 block	TROY NFkB inh	HSP90 refold inh	aDG glyco act
O=C(C[C@@H]1CC[C@@H]2[C@H](COC[C@@H](O)CN2Cc2ccncc2)O1)NCc1ccccc1Cl	-3	nt	nt	nt	nt	nt
O=C([C@@H]1[C@@H](CO)[C@@H]2Cn3c(cccc3=O)[C@@H]2N1Cc1ccccc1Cl)N1CCCCC1	0	nt	nt	nt	nt	nt
O=C(C1CCOCC1)N1C[C@@H]2[C@H](c3ccccc31)[C@@H](CO)N2C(=O)Nc1ccccc1F	-11	nt	nt	nt	nt	nt
C=CC[C@H](CC(=O)N(CCO)Cc1ccccc1)C(=O)N[C@@H](COC(=O)[C@@H](CC=C)Cc1ccc(F)cc1)Cc1c[nH]c2ccccc12	10	-2	70*	35	nt	0
COc1ccc2occ(C(=O)c3coc4ccc(O)c(CN(C)C)c34)c2c1	nt	-20	43	-24	0	9.1*
O=C(Cc1ccccc1)NCC(=O)N/N=C/c1ccc([N+](=O)[O-])s1	8	0	0	-2	2	2
CN(C)CC(=O)N1CCCCN2[C@@H](CO)[C@@H](c3ccc(-c4cccnc4)cc3)[C@@H]2C1	-5	nt	nt	nt	nt	nt
O=C(NN=Cc1c(O)ccc2ccccc12)c1ccncc1	nt	62*	-19	4	nt	1
Cn1cc(C(=O)c2ccc(Cl)cc2)cc1-c1nc2ccccc2n1C	nt	1	52*	57*	0	3
O=C(NCCc1ccc(F)cc1)c1coc(=O)c(Br)c1	-8	-20	90*	-7	8	0
Cc1ccnc(Nc2nc(-c3sc(C)nc3C)cs2)c1	78*	-27	84*	37	nt	0
COc1ccc(NC(=O)CN(c2ccccc2)S(=O)(=O)c2ccccc2)c(OC)c1	-9	0	7	-9	4	0
O=[N+]([O-])c1ccc(NCCOc2ccccc2Cl)nc1	-15	-4	51*	-34	-3	0
O=[N+]([O-])c1ccc(O)c2ncccc12	101*	33	26	-15	3	0
COc1ccc(/C=C/C(=O)OCC(=O)N2CC(=O)Nc3ccccc32)cc1	3	-8	11	6	0	0
C[C@H](CO)N1C[C@H](C)[C@H](CN(C)Cc2ccc(C(=O)O)cc2)Oc2ccc(NC(=O)Nc3ccc4c(c3)OCO4)cc2C1=O	3	nt	nt	nt	nt	nt
Cc1c(NC(=O)c2ccccc2NC(=O)c2ccccc2)cccc1C(=O)O	-11	7	-17	-10	0	0
CCN(CCNC(=O)c1cccc(N2CCCC2=O)c1)c1ccccc1	nt	-6	52*	70*	1	0
COc1ccc2c3c([nH]c2c1)[C@H](CO)N(C(=O)c1cccc(F)c1)CC31CN(C(C)=O)C1	-3	nt	nt	nt	nt	nt
O=C(NC[C@H]1[C@H](c2ccccc2)[C@H](CO)N1Cc1cccnc1)c1ccccn1	12	nt	nt	nt	nt	nt
COc1ccc(/C=C2\SC(=O)N(CCNC(=O)Cn3[nH]c(=O)c4ccccc4c3=O)C2=O)cc1	-20	4	51*	35	nt	0
O=C1/C(=C\c2ccc(O)c(O)c2)C(c2ccccc2)=NN1c1ccccc1	19	0	8	43	5	0
C[C@@H]1CN([C@@H](C)CO)C(=O)c2cccc(NS(=O)(=O)c3cn(C)cn3)c2O[C@@H]1CN(C)Cc1ccc(-c2ccccc2)cc1	-9	nt	nt	nt	nt	nt
Cc1noc(C)c1NC(=O)Nc1ccc2c(c1)C(=O)N([C@H](C)CO)C[C@@H](C)[C@H](CN(C)CC1CC1)OCCCC[C@@H](C)O2	-5	nt	nt	nt	nt	nt
Cn1nccc1C(=O)N/N=C/c1c(O)ccc2ccccc12	6	76*	-38	-17	-5	2
Cc1[nH]nc2c1C(c1ccco1)C(C#N)=C(N)O2 (stereo not drawn)	-24	-6	-2	-19	-3	1
COc1ccc(C2=C(CN(C)C)C(c3ccccc3)c3ccccc3O2)cc1 (stereo not drawn)	nt	78*	3	4	2	1
O=C(C1CC(=O)N(c2ccc3c(c2)OCCO3)C1)N1CCN(S(=O)(=O)c2ccccc2F)CC1 (stereo not drawn)	3	10	83*	49	nt	0
